Results filed as inconclusive are left out. Where a call stands in place of a potency, no number is given. Values without a mark were called inactive. Calls of active or inactive are those of the source. The call rests on the fitted dose curve; in most records, active means well fitted cell-killing curve with a large enough effect; inconclusive means small, poorly fitted or top-dose-only effect, or effect the other way; inactive means no such curve, though single readings can be large or run the other way.
Assays:
[1] = Quantitative High-Throughput drug screen in 47 multiple myeloma cell lines against the NCATS MIPE library collection: LP1_DSMZ cell viability assay (AID 1918982); further: nearly all actives have a fitted effect of over 35% in size
Procedure, shortened: (§1)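 Inhibition of viability over 48 h was scored by ATP content (CellTiter-Glo) in 500-cell wells. Zero and full viability were defined by media-only and DMSO-only wells.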

[2] = Quantitative High-Throughput drug screen in 47 multiple myeloma cell lines against the NCATS MIPE library collection: KMS28PE_JCRB cell viability assay (AID 1918983); further: nearly all actives have a fitted effect of over 35% in size; further: potency means the concentration at half of the fitted maximal effect
Procedure, shortened: as §1

[3] = Quantitative High-Throughput drug screen in 47 multiple myeloma cell lines against the NCATS MIPE library collection: L363_DSMZ cell viability assay (AID 1918984); further: nearly all actives have a fitted effect of over 40% in size; further: potency means the concentration at half of the fitted maximal effect
Procedure, shortened: as §1

[4] = Quantitative High-Throughput drug screen in 47 multiple myeloma cell lines against the NCATS MIPE library collection: OCIMY5_PLB cell viability assay (AID 1918988); further: nearly all actives have a fitted effect of over 65% in size; further: potency means the concentration at half of the fitted maximal effect
Procedure, shortened: as §1

[5] = Quantitative High-Throughput drug screen in 47 multiple myeloma cell lines against the NCATS MIPE library collection: SKMM1_PLB cell viability assay (AID 1919863); settings: SKMM1 myeloma viability, CellTiter-Glo ATP, 48 h; viability: stronger effect = lower value; further: nearly all actives have a fitted effect of over 35% in size; further: potency means the concentration at half of the fitted maximal effect; on viability: series mostly up to about 46 µM
Procedure, shortened: as §1

[6] = Quantitative High-Throughput drug screen in 47 multiple myeloma cell lines against the NCATS MIPE library collection: U266_ATCC cell viability assay (AID 1919864); further: nearly all actives have a fitted effect of over 35% in size; further: potency means the concentration at half of the fitted maximal effect
Procedure, shortened: as §1

[7] = Quantitative High-Throughput drug screen in 47 multiple myeloma cell lines against the NCATS MIPE library collection: VP6_DJ cell viability assay (AID 1919867); further: nearly all actives have a fitted effect of over 40% in size; further: potency means the concentration at half of the fitted maximal effect
Procedure, shortened: as §1

[8] = Quantitative High-Throughput drug screen in 47 multiple myeloma cell lines against the NCATS MIPE library collection: PE2_PLB cell viability assay (AID 1919869); further: nearly all actives have a fitted effect of over 35% in size; further: potency means the concentration at half of the fitted maximal effect
Procedure, shortened: as §1

[9] = Quantitative High-Throughput drug screen in 47 multiple myeloma cell lines against the NCATS MIPE library collection: OPM2_DSMZ cell viability assay (AID 1919872); further: nearly all actives have a fitted effect of over 30% in size
Procedure, shortened: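 qHTS of the MIPE 4.0 collection: 500 myeloma cells/well, 48 h drug exposure at 37C in 5% CO2, then CellTiter-Glo for 5 min at room temperature before luminescence reading.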

[10] = Quantitative High-Throughput drug screen in 47 multiple myeloma cell lines against the NCATS MIPE library collection: KMS28BM_JCRB cell viability assay (AID 1919874); further: nearly all actives have a fitted effect of over 35% in size; further: potency means the concentration at half of the fitted maximal effect
Procedure, shortened: as §1

[11] = Quantitative High-Throughput drug screen in 47 multiple myeloma cell lines against the NCATS MIPE library collection: OPM1_PLB cell viability assay (AID 1918989); further: nearly all actives have a fitted effect of over 40% in size; further: potency means the concentration at half of the fitted maximal effect
Procedure, shortened: as §1

[12] = Quantitative High-Throughput drug screen in 47 multiple myeloma cell lines against the NCATS MIPE library collection: XG6_PLB cell viability assay (AID 1919865); further: nearly all actives have a fitted effect of over 40% in size; further: potency means the concentration at half of the fitted maximal effect
Procedure, shortened: as §1

[13] = Quantitative High-Throughput drug screen in 47 multiple myeloma cell lines against the NCATS MIPE library collection: PCM6_Riken cell viability assay (AID 1919870); further: nearly all actives have a fitted effect of over 30% in size; further: potency means the concentration at half of the fitted maximal effect
Procedure, shortened: as §1

[14] = Quantitative High-Throughput drug screen in 47 multiple myeloma cell lines against the NCATS MIPE library collection: KMS34_JCRB cell viability assay (AID 1918985); further: nearly all actives have a fitted effect of over 40% in size
Procedure, shortened: as §1

[15] = Quantitative High-Throughput drug screen in 47 multiple myeloma cell lines against the NCATS MIPE library collection: XG1_PLB cell viability assay (AID 1919866); further: nearly all actives have a fitted effect of over 35% in size; further: potency means the concentration at half of the fitted maximal effect
Procedure, shortened: as §1

[16] = Quantitative High-Throughput drug screen in 47 multiple myeloma cell lines against the NCATS MIPE library collection: RPMI8226_ATCC cell viability assay (AID 1919871); further: nearly all actives have a fitted effect of over 30% in size
Procedure, shortened: as §1

[17] = Quantitative High-Throughput drug screen in 47 multiple myeloma cell lines against the NCATS MIPE library collection: KMS11_JCRBsus cell viability assay (AID 1919873); further: nearly all actives have a fitted effect of over 50% in size
Procedure, shortened: as §1

[18] = Quantitative High-Throughput drug screen in 47 multiple myeloma cell lines against the NCATS MIPE library collection: UTMC2_PLB cell viability assay (AID 1919868); further: nearly all actives have a fitted effect of over 55% in size; further: potency means the concentration at half of the fitted maximal effect
Procedure, shortened: as §1

[19] = Quantitative High-Throughput drug screen in 47 multiple myeloma cell lines against the NCATS MIPE library collection: OCIMY7_PLB cell viability assay (AID 1918987); further: nearly all actives have a fitted effect of over 65% in size; further: potency means the concentration at half of the fitted maximal effect
Procedure, shortened: as §1

Row | Compound | Potency [1] | Potency [2] | Potency [3] | Potency [4] | Potency [5] | Potency [6] | Potency [7] | Potency [8] | Potency [9] | Potency [10] | Potency [11] | Potency [12] | Potency [13] | Potency [14] | viability [5] [%] | Potency [15] | Potency [16] | Potency [17] | Potency [18] | Potency [19]
1 | CC(C)Cn1cnc2c(N)nc3ccccc3c21 | inactive | 23.5 µM (active) | 4.18 µM (active) | 16.6 µM (active) | 14.8 µM (active) | 20.9 µM (active) | inactive | inactive | inactive | 14.8 µM (active) | – | – | – | – | – | – | – | – | – | –
2 | O=C(O)c1ccc(-n2nc(-c3ccccc3O)nc2-c2ccccc2O)cc1 | – | inactive | – | – | – | – | 16.6 µM (active) | – | inactive | – | 23.5 µM (active) | 20.9 µM (active) | 23.5 µM (active) | – | – | – | – | – | – | –
3 | CCCN[C@H]1CCc2nc(N)sc2C1 | inactive | inactive | inactive | – | – | inactive | 18.7 µM (active) | inactive | inactive | inactive | inactive | inactive | – | inactive | 141 | inactive | inactive | inactive | – | –
4 | CN(Cc1cc(Br)cc(Br)c1N)C1CCCCC1 | – | inactive | inactive | – | – | – | – | – | inactive | – | inactive | inactive | – | – | – | – | – | inactive | inactive | –
5 | O=P(O)(O)C(O)(Cc1cccnc1)P(=O)(O)O | inactive | inactive | inactive | inactive | – | – | inactive | inactive | inactive | inactive | inactive | – | inactive | – | – | inactive | – | inactive | inactive | –
6 | COc1cc([C@@H]2c3cc4c(cc3[C@H](O)[C@H]3COC(=O)[C@H]23)OCO4)cc(OC)c1OC | inactive | – | inactive | – | – | inactive | – | inactive | inactive | – | inactive | inactive | inactive | – | 65.8 | inactive | – | inactive | inactive | inactive
7 | N[C@@H](C(=O)N[C@@H]1C(=O)N2C(C(=O)O)=C(Cl)CS[C@H]12)c1ccccc1 | inactive | inactive | – | – | – | – | – | inactive | inactive | – | inactive | inactive | inactive | inactive | 123 | – | inactive | – | inactive | –
8 | COc1ccc2c(c1)c(CC(=O)OCC(=O)O)c(C)n2C(=O)c1ccc(Cl)cc1 | inactive | inactive | inactive | – | – | inactive | – | – | inactive | inactive | inactive | – | inactive | inactive | 138 | inactive | inactive | inactive | – | –
9 | CCn1cc(C(=O)O)c(=O)c2cc(F)c(N3CCNCC3)cc21 | – | 2.96 µM (active) | – | inactive | – | – | inactive | inactive | inactive | inactive | inactive | inactive | – | – | – | inactive | inactive | inactive | inactive | –
10 | CC(C(=O)O)c1ccc2c(c1)CC(=O)c1ccccc1S2 (stereo not given) | inactive | inactive | – | – | – | – | – | inactive | inactive | – | inactive | – | – | – | – | – | inactive | – | – | –
11 | CNS(=O)(=O)CCc1ccc2[nH]cc(C3CCN(C)CC3)c2c1 | – | inactive | 23.5 µM (active) | 1.18 µM (active) | 4.18 µM (active) | – | – | 1.66 µM (active) | inactive | inactive | 5.26 µM (active) | 0.372 µM (active) | inactive | – | – | 0.743 µM (active) | – | inactive | 1.05 µM (active) | 0.332 µM (active)
12 | COc1c(N2CCNC(C)C2)c(F)cc2c(=O)c(C(=O)O)cn(C3CC3)c12 (stereo not given) | inactive | inactive | – | inactive | – | inactive | – | – | inactive | inactive | – | inactive | inactive | – | 135 | inactive | inactive | inactive | – | –
13 | C[C@@H]1CN(c2c(F)c(N)c3c(=O)c(C(=O)O)cn(C4CC4)c3c2F)C[C@H](C)N1 | inactive | inactive | inactive | – | – | – | – | inactive | inactive | inactive | inactive | inactive | – | – | 160 | inactive | inactive | inactive | inactive | –

— PubChem BioAssay (NCATS)
